Reference: paper PMC5700166

How the values were obtained:
Test in all cases: protein-binding microarray (PBM); PBM: ~300 nM protein, 6 mM HEPES pH 7.8, 80 mM KCl, 0.5 mM EDTA, 0.5 mM EGTA, 6% glycerol, 35 ng/ul poly-dIdC, 1% milk, 1 h, room temperature; Ap Aiptasia and Nv Nematostella (sea anemones) / Co Capsaspora / Aq Amphimedon (sponge) / Dm Drosophila / Hu human; RHD is the Rel homology domain; high values mean tight binding
Conditions in all cases: dsDNA, one strand shown
[1] = target: T1, GST-Ap-NF-kB RHD (Exaiptasia pallida (Aiptasia), UniProt A0A913YAJ5 2-422)
T1 sequence: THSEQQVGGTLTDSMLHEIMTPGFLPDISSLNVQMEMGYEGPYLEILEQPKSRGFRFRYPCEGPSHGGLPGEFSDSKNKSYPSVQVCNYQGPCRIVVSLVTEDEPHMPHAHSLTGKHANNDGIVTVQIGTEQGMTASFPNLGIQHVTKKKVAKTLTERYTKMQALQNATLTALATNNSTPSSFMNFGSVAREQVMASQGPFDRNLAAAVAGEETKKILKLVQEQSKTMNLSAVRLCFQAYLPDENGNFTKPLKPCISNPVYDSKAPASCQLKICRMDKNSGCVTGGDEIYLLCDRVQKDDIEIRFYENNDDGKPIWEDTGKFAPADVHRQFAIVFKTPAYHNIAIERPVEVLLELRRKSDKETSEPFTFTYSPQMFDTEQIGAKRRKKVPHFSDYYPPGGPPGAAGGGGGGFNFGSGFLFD

[2] = target: T2, GST-Nv-NF-kB (Cys allele) (Nematostella vectensis, UniProt E5G601 2-411)
T2 sequence: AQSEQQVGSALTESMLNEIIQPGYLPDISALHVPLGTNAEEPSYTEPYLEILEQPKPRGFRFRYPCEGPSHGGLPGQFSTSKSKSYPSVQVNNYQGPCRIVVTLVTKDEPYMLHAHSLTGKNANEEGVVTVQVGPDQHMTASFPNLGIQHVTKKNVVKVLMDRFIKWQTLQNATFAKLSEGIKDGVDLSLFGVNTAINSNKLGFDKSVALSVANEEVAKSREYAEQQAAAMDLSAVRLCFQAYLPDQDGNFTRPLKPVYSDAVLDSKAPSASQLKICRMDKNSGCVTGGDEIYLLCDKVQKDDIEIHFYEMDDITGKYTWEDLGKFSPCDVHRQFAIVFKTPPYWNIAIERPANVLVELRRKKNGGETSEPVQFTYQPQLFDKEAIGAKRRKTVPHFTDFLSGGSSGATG

[3] = target: T3, GST-Co-NF-kB (Capsaspora owczarzaki, UniProt F1ARL5 200-546)
T3 sequence: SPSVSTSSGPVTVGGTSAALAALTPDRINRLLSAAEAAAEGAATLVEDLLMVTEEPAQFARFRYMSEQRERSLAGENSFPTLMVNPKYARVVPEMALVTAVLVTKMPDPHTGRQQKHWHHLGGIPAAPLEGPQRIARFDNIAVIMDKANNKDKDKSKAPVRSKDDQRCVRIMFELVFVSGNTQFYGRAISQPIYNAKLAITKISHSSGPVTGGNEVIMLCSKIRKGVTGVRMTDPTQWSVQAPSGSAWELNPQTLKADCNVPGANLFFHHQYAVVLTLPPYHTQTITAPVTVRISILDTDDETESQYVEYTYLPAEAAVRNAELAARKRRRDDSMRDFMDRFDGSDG

[4] = target: T4, GST-Dm-Relish (Drosophila melanogaster, UniProt Q94527 99-473)
T4 sequence: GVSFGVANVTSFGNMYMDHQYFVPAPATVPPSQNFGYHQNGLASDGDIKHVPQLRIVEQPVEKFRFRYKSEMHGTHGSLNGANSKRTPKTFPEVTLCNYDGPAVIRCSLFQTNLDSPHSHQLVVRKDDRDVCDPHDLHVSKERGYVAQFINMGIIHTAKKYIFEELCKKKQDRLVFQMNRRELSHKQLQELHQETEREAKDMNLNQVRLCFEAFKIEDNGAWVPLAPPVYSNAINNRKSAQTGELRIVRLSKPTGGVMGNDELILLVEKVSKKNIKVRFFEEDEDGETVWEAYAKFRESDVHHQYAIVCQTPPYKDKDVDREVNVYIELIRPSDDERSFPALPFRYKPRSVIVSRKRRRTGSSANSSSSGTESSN

[5] = target: T5, GST-Aq-NF-kB (Amphimedon queenslandica, UniProt A9Y5G7 2-389)
T5 sequence: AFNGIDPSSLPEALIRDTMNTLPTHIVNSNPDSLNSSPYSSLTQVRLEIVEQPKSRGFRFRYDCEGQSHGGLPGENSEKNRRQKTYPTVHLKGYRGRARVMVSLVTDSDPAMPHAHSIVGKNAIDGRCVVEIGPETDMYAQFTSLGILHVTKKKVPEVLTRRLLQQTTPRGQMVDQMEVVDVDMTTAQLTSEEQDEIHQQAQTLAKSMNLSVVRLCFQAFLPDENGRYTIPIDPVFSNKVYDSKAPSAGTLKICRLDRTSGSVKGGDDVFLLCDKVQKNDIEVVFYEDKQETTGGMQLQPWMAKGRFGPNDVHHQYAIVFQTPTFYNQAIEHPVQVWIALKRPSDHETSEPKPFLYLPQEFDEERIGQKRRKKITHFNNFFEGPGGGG

Sequence | binding signal [1] [z-score] | binding signal [2] [z-score] | binding signal [3] [z-score] | binding signal [4] [z-score] | binding signal [5] [z-score]
CCGATTAACATCAAAACAATCCCTGATGTTAATCGGGTCTTGATTCGCTTGACGCTGCTG | 2.49 | 3.19 | 1.41 | 2.25 | 4.66
CCGATTAACATCAGGCTTCCCCCTGATGTTAATCGGGTCTTGATTCGCTTGACGCTGCTG | 5.74 | 5.65 | 6.8 | 6.44 | 5.57
CCGATTAACATCAAGGGGGGTGGTGATGTTAATCGGGTCTTGATTCGCTTGACGCTGCTG | 3.51 | 3.67 | 3.06 | 4.12 | 4.15
CCGATTAACATCACGGCTTTCCCTGATGTTAATCGGGTCTTGATTCGCTTGACGCTGCTG | 2.31 | 3.5 | 2.32 | 2.21 | 3.7
CCGATTAACATCAGGGGCACCCCTGATGTTAATCGGGTCTTGATTCGCTTGACGCTGCTG | 5.17 | 3.94 | 2.5 | 7.23 | 7.19
CCGATTAACATCAGGGGAGAACCTGATGTTAATCGGGTCTTGATTCGCTTGACGCTGCTG | 6.35 | 4.58 | 5.4 | 5.43 | 5.51
CCGATTAACATCAAATACTTCCCTGATGTTAATCGGGTCTTGATTCGCTTGACGCTGCTG | 2.22 | 3.32 | 2.96 | 2.69 | 4.24
CCGATTAACATCACGGGAAACTCTGATGTTAATCGGGTCTTGATTCGCTTGACGCTGCTG | 3.67 | 4.12 | 4.3 | 1.55 | 4.35
CCGATTAACATCAGGGGGTCACCTGATGTTAATCGGGTCTTGATTCGCTTGACGCTGCTG | 3.61 | 2.23 | 1.96 | 6.03 | 4.39
CCGATTAACATCAAATCATCCCCTGATGTTAATCGGGTCTTGATTCGCTTGACGCTGCTG | 4.78 | 5.38 | 5.87 | 4.06 | 5.27
CCGATTAACATCAGGGACTCCCATGATGTTAATCGGGTCTTGATTCGCTTGACGCTGCTG | 5.29 | 4.05 | 1.08 | 9.01 | 4.46
CCGATTAACATCAAACAATTCCCTGATGTTAATCGGGTCTTGATTCGCTTGACGCTGCTG | 3.25 | 5.26 | 3.45 | 1.6 | 4.85
CCGATTAACATCACTAAATTCCCTGATGTTAATCGGGTCTTGATTCGCTTGACGCTGCTG | 3.8 | 5.35 | 4.15 | 3.63 | 4.56
CCGATTAACATCAAAGTACCCCCTGATGTTAATCGGGTCTTGATTCGCTTGACGCTGCTG | 6.74 | 4.38 | 6.64 | 4.39 | 4.52
CCGATTAACATCAGGGGGGGACCTGATGTTAATCGGGTCTTGATTCGCTTGACGCTGCTG | 7.43 | 4.15 | 5.99 | 4.96 | 5.51
CCGATTAACATCAGGGGTCCCCATGATGTTAATCGGGTCTTGATTCGCTTGACGCTGCTG | 4.7 | 2.57 | 1.99 | 7.31 | 3.6
CCGATTAACATCAAGGCATTCCCTGATGTTAATCGGGTCTTGATTCGCTTGACGCTGCTG | 1.97 | 2.56 | 1.94 | 2.53 | 3.27
CCGATTAACATCACCCCAGCCCCTGATGTTAATCGGGTCTTGATTCGCTTGACGCTGCTG | 3.28 | 1.93 | 2.88 | 2.39 | 2.91

Sequence | binding signal [1] [z-score] | binding signal [2] [z-score] | binding signal [3] [z-score] | binding signal [4] [z-score] | binding signal [5] [z-score]
CCGATTAACATCAGGGAATTAAATGATGTTAATCGGGTCTTGATTCGCTTGACGCTGCTG | 2.06 | 4.46 | 3.84 | 2.47 | 4.32
CCGATTAACATCACGGAACTCCCTGATGTTAATCGGGTCTTGATTCGCTTGACGCTGCTG | 3 | 3.34 | 1.42 | 4.06 | 4.43
CCGATTAACATCAGGGGAAGGAATGATGTTAATCGGGTCTTGATTCGCTTGACGCTGCTG | 3.87 | 5.34 | 6.35 | 3.59 | 4.05
CCGATTAACATCAATATTTCCCATGATGTTAATCGGGTCTTGATTCGCTTGACGCTGCTG | 2.29 | 3.85 | 5.1 | 1.61 | 3.82
CCGATTAACATCAGGGGGGGTTATGATGTTAATCGGGTCTTGATTCGCTTGACGCTGCTG | 6.15 | 3.92 | 4.45 | 6.55 | 5.06
CCGATTAACATCAATTTTTCCCATGATGTTAATCGGGTCTTGATTCGCTTGACGCTGCTG | 2.62 | 4.2 | 5.21 | 1.64 | 3.27
CCGATTAACATCACGTAAACCCCTGATGTTAATCGGGTCTTGATTCGCTTGACGCTGCTG | 3.55 | 2.68 | 1.08 | 6.43 | 3.41
CCGATTAACATCAGAACTTTCCCTGATGTTAATCGGGTCTTGATTCGCTTGACGCTGCTG | 4.2 | 6.87 | 3.78 | 2.67 | 7.19
CCGATTAACATCAGGGGGTGTAATGATGTTAATCGGGTCTTGATTCGCTTGACGCTGCTG | 3.57 | 3.16 | 3.87 | 3.25 | 3.21
CCGATTAACATCAAGAGACCCCCTGATGTTAATCGGGTCTTGATTCGCTTGACGCTGCTG | 5.03 | 2.88 | 2.08 | 3.99 | 3.76
CCGATTAACATCAGGCGTCCCCCTGATGTTAATCGGGTCTTGATTCGCTTGACGCTGCTG | 5.61 | 5.07 | 4.12 | 3.92 | 4.77
CCGATTAACATCACCGCCCCACGTGATGTTAATCGGGTCTTGATTCGCTTGACGCTGCTG | 1.95 | 1.73 | 1.4 | 1.95 | 1.28
CCGATTAACATCACAGCCCCCCCTGATGTTAATCGGGTCTTGATTCGCTTGACGCTGCTG | 4.64 | 3.58 | 3.34 | 4.81 | 3.82
CCGATTAACATCAGGATAATCCCTGATGTTAATCGGGTCTTGATTCGCTTGACGCTGCTG | 4.74 | 3.01 | 1.51 | 2.88 | 5.24
CCGATTAACATCAAGGGAAACCCTGATGTTAATCGGGTCTTGATTCGCTTGACGCTGCTG | 4.71 | 5.3 | 2.82 | 7.64 | 5.8
CCGATTAACATCAAGGTACCCCCTGATGTTAATCGGGTCTTGATTCGCTTGACGCTGCTG | 5.83 | 2.82 | 4.58 | 2.84 | 3.11
CCGATTAACATCAGGGGGAGTGATGATGTTAATCGGGTCTTGATTCGCTTGACGCTGCTG | 5.05 | 3.63 | 3.71 | 1.66 | 3.44
